# This is a sample that favours compounds with a hit; in the whole collection about 1.5% have one here.
# pAkt inh: blocks phosphorylation of Akt | Neuro2A IGF-stimulated pAkt S473 HTRF, 20 min; hits give low values | activity change, % for hits at 50 µM | hit rate 0.32% among 360,000; in the data active = activity change below about -80%; inconclusive = mostly about -51% to -80%; note: % is set by controls: 0 for no effect and ±100 for the full control effect
#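 Neuro2A cells in DMEM with 0.5% FBS, overnight at 37 deg C, given compound at single 50 µM final, then IGF (6 nM final) for 20 min at 37 deg C. Lysed; phospho-Akt Ser473 by HTRF after 24 h, 665/615 ratio.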
# PINK1 expr mod: modulators of PINK1 expression | PINK1 immunofluorescence, high-content cytometry, 24 h | hit rate 0.2% among 410,000 | AID 624263 | Potency, µM (top dose mostly 76.6 µM), inactives show top-dose activation (PINK1 increase), hits mostly activators; active = well fitted activation curve with a large enough effect; inconclusive = small, poorly fitted or top-dose-only effect; cell line not stated here; note: potency is the fitted concentration of half-maximal effect; % of control where 0% means no effect; nearly all actives have a fitted effect of over 65% in size
#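 Readout is PINK1 immunofluorescence, quantified alongside mitochondrial, cell and nuclear markers by laser-scanning microplate cytometry. Cells from a stable line were exposed to compound titrations (5 concentrations) for 24 hours, with CCCP controls.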
# BRCA1 expr up: activators of BRCA1 expression | MCF7-BRCA1-FFLuc reporter, luminescence, 48 h; response scale: scaled: vehicle 0%, 10 µM genistein 100% | Potency, µM (series often up to 46.1 µM), without a hit: top-dose activation, usual class: activators | hit rate 1.1% among 380,000 | AID 624202; note: potency is the fitted concentration of half-maximal effect; nearly all actives have a fitted effect of over 80% in size
#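 First, MCF7-BRCA1-FFLuc cells (2000/well) attach for 2 h; next, compounds are pin-added and incubated 48 h at 37 °C; finally, luciferase reagent is added and luminescence read after 15 min.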
# TCR activator: activates T cell receptor signaling; Potency, µM (doses to about 9.22 µM), inactives show top-dose activation of IL-2 secretion, hits mostly activators; primary human leukocytes, anti-CD3, IL-2 HTRF, 48 h; AID 504894; 330,000 tested, under 10 active; note: % of control where 0% means no effect
#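 Primary human leukocytes incubated 48 hr with anti-CD3 beads plus compound, without co-stimulation. Secreted IL-2 measured by HTRF (europium cryptate/d2 anti-IL-2 pair, 320 nm excitation, 665 nm emission).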
# The depositor's hits bear a star; i = inactive; ? = inconclusive; . = not tested or not shown; [ ] = remark or other dose. Unless noted, calls come from the whole dose curve; as a rule, active = well fitted curve in the direction sought with a large enough effect; inconclusive = small, poorly fitted or top-dose-only effect, or another doubt; inactive = no such curve, though single readings can be large; an effect the other way counts as inactive or inconclusive.
SMILES,pAkt inh,PINK1 expr mod,BRCA1 expr up,TCR activator
CCN(CC)CCCNC(=O)c1[nH]c(C)c(C(=O)NC2CCCCC2)c1C,-83.2%*,2.1%,0.0%,-1.6%
O=C(O)c1ccccc1-c1nc2ccccc2c(=O)[nH]1,-105.3%*,-0.6%,5.6%,-0.6%
COc1ccc(-c2cc(C(=O)Nc3cccc(C(C)=O)c3)no2)cc1,i,8.0%[38.3 µM],24.3%,2.9%
CN(c1cnn(-c2ccccc2)c(=O)c1Cl)n1cccc1,i,-1.7%,11.2µM*,-0.6%
CCCCOC(=O)c1ccc(NC(=S)N2CCN(c3ncc4c(=O)c(C(=O)O)cn(CC)c4n3)CC2)cc1,i,28.2µM*,2.0%,-3.5%
COc1ccc(CNc2nc3ccccc3s2)cc1OC,i,0.3%,99.3%,10.0%
O=C(NC(=S)NC1CCN(Cc2ccccc2)CC1)c1ccc(F)cc1,i,1.1%,-12.3%,-1.8%
CC1CCC(NC(=O)C(=O)Nc2ccc3c(c2)OCO3)CC1 (centres undefined),i,3.1%,2.82µM*,-5.4%
CN(CC(=O)N1CCCCCC1)S(=O)(=O)c1ccc(F)cc1,i,0.8%,10µM*,-2.0%
O=C(CSc1nnc(NC(=O)c2ccccc2F)s1)NCC1CCCO1 (centres undefined),i,-0.6%,12.6µM*,6.5%
Cc1ccc(NC(C(=O)c2ccccc2)c2ccccc2)cc1 (centres undefined),i,35.5µM*,3.2%,-5.6%
Cc1c(C(=O)NCC2CCCN(C)C2)cnn1-c1ncc2c(n1)-c1ccccc1CCC2 (centres undefined),.,0.7%,.,.
COc1cccc(NC(=O)NCCC2=CCCCC2)c1,i,-0.9%,5.01µM*,8.8%
CCN(C(=O)c1cc2c(=O)n3ccccc3nc2n1C)C1CCCCC1,i,0.2%,50.3%,-5.1%
Cc1ccc(C)c(CN2C[C@H](Sc3nc4ccccc4[nH]3)C[C@H]2C(=O)N2CCCN(C)CC2)c1,.,-1.1%,.,.
COC(=O)[C@@H]1CCCN1C(=O)c1cc(NC(=O)C2CCC2)c2c(c1)nc(-c1ccncc1)n2C,.,-0.3%,.,.
COCC1CCCN(Cc2ccc3c(c2)CN(C(=O)c2ccc(OC)nc2OC)CCO3)C1 (centres undefined),.,0.1%,.,.
O=C(Nc1ccc(-c2cnco2)cc1)c1ccc(F)cc1F,i,0.8%,5.01µM*,-0.6%
Cc1ccc2nc(-c3ccccc3)c(Cc3ccccc3C(F)(F)F)n2c1,i,8.7%,2.51µM*,.
O=C(N=C1c2ccccc2CN1c1ccc(F)c(Cl)c1)c1cccnc1Cl,.,.,.,-3.2%[46.1 µM]
CCOC(=O)Cc1ccc2sc(-c3ccccc3)nc2c1,i,0.5%,4.47µM*,-1.1%[46.1 µM]
COc1ccc(S(=O)(=O)N2CCN(C(=O)NC3CCCCC3)CC2)cc1OC,-105.5%*,-3.5%[38.3 µM],-8.5%,.
CN(C)/C=N/C(=S)Nc1ccc(Cl)cc1Cl,i,0.7%,5.01µM*,-2.1%
CCCCn1cnc2sc(-c3ccccc3)cc2c1=O,i,-0.6%,?,-5.7%
N#Cc1cccc(-c2nc3cnc(N4CCOCC4)nc3n(C3CC3)c2=O)c1,.,11.1%,.,.
SMILES,pAkt inh,PINK1 expr mod,BRCA1 expr up,TCR activator
O=C(N/N=C/c1cccc2ccccc12)c1cccs1,i,2.2%,3.98µM*,3.4%
Cc1ccc(/C=N/NC(=O)c2cccs2)s1,i,-0.1%,11.2µM*,0.1%[46.1 µM]
N#C/C(=C/c1ccc(N2CCCCCC2)o1)c1ccc(Cl)cc1,i,7.94µM*,-41.5%,-5.2%
CC(=O)O[C@]1(C(C)=O)CC[C@H]2[C@@H]3C[C@H](C)C4=CC(=O)CC[C@]4(C)[C@H]3CC[C@@]21C,i,31.6µM*,-3.5%,1.2%
Cc1ccc(Nc2sc(C(=O)c3ccccc3)c(N)c2C(=O)Nc2ccc(Cl)cc2)cc1,.,39.8µM*,.,.
CCCC(=O)Nc1ccc(NC(=O)c2ccco2)c(OC)c1,i,3.55µM*,?,.
CCOC(=O)[C@@H]1[C@H]2COc3cc(OC)ccc3[C@@H]2N2C(=O)N(c3ccc(C(F)(F)F)cc3)C(=O)[C@@]12C,i,1.1%,-25.0%,3.3%
Cc1ccccc1C(=O)Nc1nc(-c2ccc(Br)cc2)ns1,.,25.1µM*,.,.
COc1cc(OC)cc(C(=O)Nc2ccc3nc4n(c(=O)c3c2)CCCCC4)c1,i,1.3%,4.47µM*,-4.9%
Cc1c(CN2CCOc3c(O)cc(-c4nc5ccccc5s4)cc3C2)cnn1C,.,1.2%,.,.
CCOC(=O)c1ccc(-n2c(=O)[nH]c3ccccc3c2=O)cc1,i,0.6%,?,5.8%
Cc1cc(Cl)ccc1Nc1ncccc1C(N)=O,i,-2.1%,4.47µM*,-1.6%[46.1 µM]
Nc1nc(CSC(=S)N2CCOCC2)nc(Nc2ccccc2)n1,i,2.2%,?,-1.6%[46.1 µM]
CCN(CC)C(=O)C1CC(c2ccc(OC)cc2)=NO1 (centres undefined),i,0.2%[38.3 µM],10µM*,0.9%
